Only some compounds are listed: those with a hit (about 8.3% of all), similar ones and a draw of the others.
Marburg entry inh – inhibitors of Marburg virus binding or cell entry. actives 1.8% (n = 300,000). Marburg virus pseudotyped entry inhibition, cell reporter. Potency, µM (titrated, usually from 37.8 µM), inactives show top-dose activity change, negative = inhibition, actives largely listed as inhibitors; calls by dose curve; tested in HEK293 cells; further: potency means the concentration at half of the fitted maximal effect
FMDV inh – antivirals against foot and mouth disease virus; FMDV antiviral cell-based qHTS; Potency, µM (series often up to 57.9 µM), without a hit: at the top dose activity change, negative = inhibition, most hits filed as inhibitors; actives 1.2% (n = 410,000); AID 1159524; calls by dose curve; tested in HEK293T cells; further: read-out not given here; potency means the concentration at half of the fitted maximal effect; nearly all actives have a fitted effect of over 45% in size
HCMV antiviral – inhibitors of human cytomegalovirus. HFF cells, HCMV-luciferase reporter, 72 h; active compounds read low. activity change, negative = inhibition, % at 57.5 µM. actives 4.5% (n = 410,000); in the data active means activity change below about -60%; inconclusive means no clear call, values can overlap the other calls; inactive means above about -39%
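After 16 h attachment at 37C, HFF cells received test compound and HCMV-luciferase (1 PFU/cell); reporter luminescence read 72 h later, data normalized against buffer-only and known inhibitor Salinomycin.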
LASV entry inh – inhibitors of Lassa virus binding or cell entry. Lassa virus pseudotype entry inhibition, cell reporter. Potency, µM (top dose mostly 37.9 µM), for inactives: top-dose activity change, negative = inhibition, usual class: inhibitors. actives 1.2% (n = 300,000). AID 540256; calls by dose curve; tested in HEK293 cells; further: potency means the concentration at half of the fitted maximal effect; nearly all actives have a fitted effect of over 50% in size
Giardia FBPA inh – inhibitors of Giardia lamblia fructose-1,6-bisphosphate aldolase | Potency, µM (highest dose often 59.6 µM), inactives show at the top dose activity, negative = inhibition, hits mostly inhibitors | purified Giardia FBPA | actives 0.71% (n = 290,000) | AID 2451; further: potency means the concentration at half of the fitted maximal effect; nearly all actives have a fitted effect of over 55% in size
Target sequence (A8B2U2 whole entry, looked up): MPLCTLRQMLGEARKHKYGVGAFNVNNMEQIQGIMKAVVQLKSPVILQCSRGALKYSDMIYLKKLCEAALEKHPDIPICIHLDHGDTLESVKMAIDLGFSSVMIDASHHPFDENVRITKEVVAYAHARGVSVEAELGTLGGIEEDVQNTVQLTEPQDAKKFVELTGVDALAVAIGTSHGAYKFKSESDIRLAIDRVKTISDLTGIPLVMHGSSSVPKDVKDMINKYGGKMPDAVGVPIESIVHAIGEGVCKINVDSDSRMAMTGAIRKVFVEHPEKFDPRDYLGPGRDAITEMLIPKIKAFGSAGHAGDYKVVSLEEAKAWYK
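Giardia FBPA (40 nM reagent) was preincubated 10 min at RT with compound (up to 57.5 uM final), then substrate plus GAPDH/TPI/NAD/arsenate coupling system with diaphorase/resazurin was added; resorufin fluorescence (525/598 nm) was read after 20 min.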
HCV inh – HCV inhibition. Potency, µM (series often up to 41.8 µM), inactives show at the top dose activity change, negative = inhibition, usual class: inhibitors. AID 651820. actives 3.4% (n = 340,000). Huh7.5.1 HCVcc-Cre infection, luciferase reporter, 44 h; further: potency means the concentration at half of the fitted maximal effect
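Seed cells (1,000/well) for 4 h; treat with compound and infect with HCVcc-Cre, moi about 0.5. Incubate 44 h, then detect luciferase activity.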
The depositor's hits bear a star; ? = inconclusive; nt = no result shown; + = active, no number; ! = not confirmed by another sample; [ ] = another dose, or the depositor's remark. Unless noted, the call rests on the fitted dose curve; in most records, active means well fitted curve in the direction sought with a large enough effect; inconclusive means small, poorly fitted or top-dose-only effect, or another doubt; inactive means no such curve, though single readings can be large; an effect the other way counts as inactive or inconclusive. On the % scale 0 is the no-effect control and ±100 the full control effect.

SMILES	Marburg entry inh	FMDV inh	HCMV antiviral	LASV entry inh	Giardia FBPA inh	HCV inh
COc1cccc(CNC(=O)CN(c2ccc(C)cc2)S(=O)(=O)N(C)C)c1OC	8%[46.1 µM]	-4%	-18	0%[46.1 µM]	nt	nt
CCN(Cc1ccccc1)C(=O)CSc1nc(C)cc(C)c1C#N	1%	-25%	?	-19%	2%	10µM*
COCCN1CCN(c2c(C)c(C)nc3cc(-c4cccc(OC)c4)nn23)CC1	21%[46.1 µM]	51%	42	?	nt	?
Cc1ccc(-n2ncc(C(=O)NCCN3CCCC3)c2C2CCN(C(=O)OC(C)(C)C)CC2)cc1	nt	4%	0	-23%[46.1 µM]	nt	nt
CC(NC(=O)CCCCCNC(=O)N1CCn2c1nc1ccccc12)c1ccccc1 (stereo unspecified)	nt	-20%	-73*	nt	-3%	14%
CCOc1ccc(NC(=O)CN(c2ccc(CC)cc2)S(=O)(=O)c2c(C)noc2C)cc1	nt	-26%	-7	-10%[46.1 µM]	nt	nt
O=C(CCCN1C(=O)/C(=C\c2cccs2)SC1=S)Nc1cccnc1	-21%	0%	-93*	-14%	2%	7%
CCOc1ccc2[nH]c(=O)c(CN(Cc3nnnn3Cc3ccco3)C3CCCCC3)cc2c1	10µM*	-23%	-3	?	?	?
Cc1ccc(Nc2nc(N)nc(CSc3nc4ccccc4s3)n2)cc1	?	0%	-91*!	?	-10%	?
CCCCCCSc1ccc([C@H]2N[C@@](CC(C)C)(C(=O)OC)[C@H]3C(=O)N(C)C(=O)[C@@H]23)cc1OC	nt	13%	58	nt	nt	7.9µM*
Cc1ccc(S(=O)(=O)c2c(N)n(/N=C/c3ccco3)c3nc4ccccc4nc23)cc1C	7.1µM*	7%	?	-25%	-5%	?
Cc1ccc(-c2nn3c(=O)cc(CN4CCN(C(=O)c5ccc(C(C)(C)C)cc5)CC4)nc3s2)cc1	nt	-14%	2	0%[46.1 µM]	nt	nt
COc1ccc(OC)c(CCNC(=O)c2ccc(CS(=O)Cc3ccc(Cl)cc3)o2)c1 (stereo unspecified)	nt	-21%	-5	nt	nt	10µM*
CCC1CN(CCNC(=O)c2cn3cc(C)ccc3n2)Cc2cc(OC)ccc2O1 (stereo unspecified)	nt	2%	nt	nt	nt	nt
COc1ccc(CN2CCCC(n3cc(C(=O)N4CCCCC4)nn3)C2)cc1OC (stereo unspecified)	nt	13%	nt	nt	nt	nt
C=CCNc1ncnc2c1ncn2C1OC(CO)C(O)C1O (stereo unspecified)	14µM*	-14%	-16	?	-6%	?
CC(C)c1ccc(NC(=O)C2CCCN(S(=O)(=O)c3cccc4cccnc34)C2)cc1 (stereo unspecified)	?	?	-6	?	nt	nt
CC(=O)Oc1ccc(C(=O)Nc2ccc(C3(C#N)CCCC3)cc2)cc1	nt	23%	61	nt	6%	14µM*
Cc1cccc(C(=O)NC2CCN(C(=O)Nc3ccccc3C)CC2)c1	nt	-16%	-103*	nt	-3%	24%
CCOC(=O)N1CCN(c2nc(CN3CCCCC3CCO)nc3c(C)cccc23)CC1 (stereo unspecified)	nt	-10%	nt	nt	nt	nt
COc1cc(=O)n2c(c1C(=O)NC(C)c1ccco1)CCN(C(=O)c1cc(C)cc(C)c1)CC2 (stereo unspecified)	nt	28%	nt	nt	nt	nt
Cc1cc(O)c(C(=O)/C=C/c2ccccc2)c(=O)o1	-21%	11µM*	-92*	-12%	-9%	-25%
CCOc1ccc(N(C)S(=O)(=O)c2ccc3[nH]cc(C(=O)NCCOC)c(=O)c3c2)cc1	7%	?	-18	-19%	4%	-27%
COc1cccc(-c2onc3ccc(C(C)=O)cc23)c1	nt	16%	-70*	nt	-3%	?
CCC[C@H]1NC(=O)[C@H](C)N(C)C(=O)C(C)(C)C(=O)C(C)NC(=O)[C@H](Cc2ccc(OC)cc2)N(C)C(=O)[C@H](C(C)C)N(C)C(=O)CNC(=O)[C@H](CC(C)C)N(C)C(=O)CNC(=O)[C@H]([C@@H](C)CC)OC(=O)[C@H]1C (stereo partly specified)	nt	0%	nt	nt	nt	0.56µM*
SMILES	Marburg entry inh	FMDV inh	HCMV antiviral	LASV entry inh	Giardia FBPA inh	HCV inh
COC(=O)C1=C(C(=O)OC)[C@@H]2N(Cc3ccccc3)c3ccccc3[C@@]23C[C@@H](C(=O)OC)N(S(=O)(=O)c2ccc(Br)cc2)C3=N1	nt	nt	nt	nt	0%[12.9 µM]	nt
CCOC(=O)C(Oc1ccc2c(-c3ccc(OC)cc3)cc(=O)oc2c1C)c1ccccc1 (stereo unspecified)	?	?	-24	13µM*	0%	-28%
CC(C)(CC(=O)N1CCN(c2ccc(Cl)cc2)CC1)CC1=NS(=O)(=O)c2ccccc2N1	?	0%	?	11µM*	-1%	?
COc1cccc2c1CCC1=CC(=O)CC[C@@]12C	nt	-18%	nt	nt	-7%	nt
CCN(CC)C(=O)c1cccc(-c2csc(C(C)(O)c3ccc(OC)cc3)n2)c1 (stereo unspecified)	nt	-29%	?	nt	nt	nt
Cc1ccc(S(=O)(=O)N2CCc3cc(C(=O)N(C)Cc4ccccc4)ccc32)cc1	2%[46.1 µM]	-20%	?	-21%[46.1 µM]	nt	nt
N#CC1=C(SCC(=O)c2ccc(Cl)cc2)NC2=C(C(=O)CCC2)C1c1ccco1 (stereo unspecified)	?	?	-40	?	-9%	?
Cn1c(=NC(=O)CS(=O)(=O)c2ccccc2)sc2cc([N+](=O)[O-])ccc21	6%[46.1 µM]	-12%	-87*	-2%	nt	-12%
O=C(CCCc1ccccc1)Nc1cccc(C(=O)O)c1	2.5µM*	14µM*	41	?	19%	9%
O=c1c2sc3ccccc3c2n(Cc2ccc(Cl)cc2)c(=O)n1Cc1ccco1	-10%[46.1 µM]	-5%	40	20%[46.1 µM]	nt	nt
COc1cc(C(=O)NCC(=O)NCCN2C(=O)S/C(=C\c3ccccc3Cl)C2=O)cc(OC)c1OC	?	-8%	?	1%	nt	?
O=S(=O)(c1ccc(Cl)cc1Cl)N1CCCC1c1cccnc1 (stereo unspecified)	15%[46.1 µM]	-8%	-27	-3%	9%	-9%
Cn1c(Cl)nc2ccccc21	2%	0%	32	13%	1%	-4%
Fc1cccc(-c2cc3nc4c(c(N5CCOCC5)n3n2)CCCC4)c1	?	56%	66	-3%	1%	3.5µM*
O=C1C2C3c4ccccc4C(c4ccccc43)[C@@H]2C(=O)N1c1cccnc1 (stereo partly specified)	?	?	-28	1%	12%	8%
COc1ccccc1CCNC(=O)C(=O)NCC(c1cccs1)S(=O)(=O)c1ccc(C)cc1 (stereo unspecified)	nt	0%	-26	-12%[46.1 µM]	nt	nt
CC1CCC(NCCc2ccc3c(c2)OCO3)CC1 (stereo unspecified)	16µM*	nt	-13	8%	-26%	?
CCc1ccc(NC(=O)C(=O)NCC(c2cccnc2)N2CCc3ccccc3C2)cc1 (stereo unspecified)	nt	10µM*	-28	18%[46.1 µM]	nt	nt

Source: PubChem (National Center for Advancing Translational Sciences (NCATS))
